Reference: PubChem BioAssay
“And” between values parts separate entries of the source, which are not always exact repeats. Equal values may be shown once. Results filed as inconclusive are left out. The source made the active and inactive calls.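 The calls were made as follows, unless noted: active = normalized viability below 100% at a tested concentration; inactive = the rest.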

Experiments:
[1] = P. berghei load reduction in hepatocytes – cell-based, HepG2, luciferase luminescence, HepG2 viability, primary screen (AID 624349; in the data active = parasite load remaining mostly below about 12%, no sharp cut-off; inactive = mostly above about 10%;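 also: 100% = mean of DMSO negative control wells on the same plate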); settings: P. berghei liver stage in HepG2, luciferase luminescence, concentration not given here; parasite load remaining: stronger effect = lower value; viability: measured here: HepG2 viability without parasites
[2] = Wnt pathway potentiators raising nuclear beta-catenin – imaging, WNT3A-conditioned medium, mouse C2C12, NPC library, primary screen (AID 1117326; in the data active = nuclear beta-catenin stimulation mostly above about 4.2%, no sharp cut-off; inactive = mostly below about 10%); settings: stronger effect = higher value
[3] = stimulators of insulin release from INS-1E, primary screen, cell-based, 5 mM glucose, NPC library (AID 1117329;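 active = compound raises insulin release from rat beta cells at 5 mM glucose, no numeric limit stated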); settings: rat INS-1E insulin secretion, at 10 µM, stronger effect = higher value
[4] = growth inhibition of GSK3B-pretreated HCT116 cells – cell-based, CellTiter-Glo, 0.2 to 20 µM (AID 1117336;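 active = compounds lowering colon cancer cell viability after pretreatment blocking the GSK3B kinase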); settings: HCT116 viability after GSK3B inhibitor, at 20 µM, stronger effect = higher value
[5] = inhibition of endothelial tube formation, primary screen, imaging, VEGF stimulated, CD31 staining, tube area, NPC library (AID 1117340;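 active = compound that reduces growth-factor-driven endothelial tube area in a mixed cell culture, no cutoff stated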); settings: VEGF-stimulated ADSC/ECFC co-culture, at 10 µM, stronger effect = higher value
[6] = GLP1 release stimulators, primary, NCI-H716, NPC library (AID 1117341;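 active = compound raises GLP1 secretion from the human gut endocrine cells, with no numeric limit stated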); settings: NCI-H716 cells, at 10 µM, stronger effect = higher value
[7] = HCT116 colon cancer cell growth inhibition, primary screen, CellTiter-Glo luminescence, NPC library (AID 1117342;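 active = compounds that lower survival of HCT116 colon cancer cells in the luminescence readout, no numeric limit stated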); settings: at 20 µM (top of the series)
[8] = reduced SW480 viability measured with CellTiter-Glo, NPC library, primary (AID 1117343;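 active = compounds that lower viability of the colon cancer cells in the luminescence readout, with no numeric limit stated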); settings: CellTiter-Glo luminescence; at 20 µM (top of the series) unless noted
[9] = NPC library primary testing for decreased DLD-1 cell viability via CellTiter-Glo (AID 1117346;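 active = compounds that lower survival of DLD-1 colon cancer cells in the luminescence readout, no cutoff given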); settings: DLD-1 viability, CellTiter-Glo luminescence; at 20 µM (top of the series)
[10] = JHH-DIPG-1 glioma cell viability, MIPE5.0 library, CellTiter-Glo luminescence, qHTS (AID 1347067; cut-off not given, nearly all actives have AC50 up to about 26 µM;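 also: cells exposed to compound for 48 hours before readout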); settings: JHH-DIPG-1 glioma viability, CellTiter-Glo ATP luminescence
[11] = growth inhibition of DIPG cells – cell-based, MIPE5.0 library, qHTS (AID 1347068; cut-off not given, nearly all actives have IC50 up to about 30 µM); settings: SU-DIPG-XXV viability
[12] = viability loss with induced miR-34 in A549 – imaging, A549 dox-inducible miR-34, nuclei and caspase counts, primary screen (AID 1347080;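 active = compounds whose cell count with miR-34 switched on is under 0.7 times the count with it off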); settings: A549 miR-34 inducible, Hoechst nuclei count, 48 h
[13] = MELAS cybrid and Rieske KO viability enhancers – cell-based, MELAS cybrids, Rieske KO mouse fibroblasts, CellTiter-Glo, primary screen (AID 1508586;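 active = mean z-score across replicates of 1.96 or higher in either the MELAS or the Rieske mutant cell line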;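 also: z relative to plate mean and SD of compound and empty wells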); settings: low glucose
[14] = galactose survival enhancers in mitochondrial complex I cybrids – cell-based, galactose medium, ATP luminescence, primary screen (AID 1645843;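 active = z-score of at least 1.8 in each of two replicates, scored against plate mean and spread of sample wells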;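 also: positive z means more ATP and so rescue of galactose-driven cybrid death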); settings: complex I mutant cybrid cells, 72 h, stronger effect = higher value
[15] = viability loss in pontine glioma line – cell-based, JHH-DIPG-1, MIPE4.0, CellTiter-Glo, qHTS, dose response (AID 1347062; cut-off not given, nearly all actives have AC50 up to about 27 µM;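 as to AC50: cells exposed to compound for two days before readout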); settings: JHH-DIPG-1 viability, CellTiter-Glo ATP luminescence
[16] = viability loss in pontine glioma line – cell-based, SU-DIPG-IV, MIPE4.0, CellTiter-Glo, qHTS, dose response (AID 1347063; cut-off not given, nearly all actives have AC50 up to about 30 µM;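 also: compound exposure lasted 48 hours before the viability readout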); settings: CellTiter-Glo ATP luminescence
[17] = viability loss in pontine glioma line – cell-based, SU-DIPG-XXV, MIPE5.0, CellTiter-Glo, qHTS, dose response (AID 1347065; cut-off not given, nearly all actives have AC50 up to about 26 µM;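 also: cells exposed to compound for 48 hours before ATP readout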); settings: CellTiter-Glo ATP luminescence
[18] = drug combination growth inhibition, ovarian cancer – cell-based, oncology-focused library, rucaparib conditional, profiling panel (AID 1508598); settings: patient-derived ovarian cancer cells, CellTiter-Glo viability, 144 h, stronger effect = lower value
[19] = growth inhibition of DIPG cells – cell-based, MIPE4.0 library, CellTiter-Glo luminescence, qHTS (AID 1347066; cut-off not given, nearly all actives have AC50 up to about 30 µM;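 also: cells exposed to compound for 48 hours before readout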); settings: SU-DIPG-VI viability, CellTiter-Glo ATP luminescence
[20] = blockers of cellular phospholipid synthesis – cell-based, LOPAC library, screen 4, primary screen (AID 1347384; call rule not given here); settings: animal cells, phospholipid biosynthesis inhibition screen; at 10 µM
[21] = stronger effect = lower value, cell number ratio, induced over uninduced
[22] = measured here: relative caspase fold change +Dox/-Dox
[23] = measured here: total cells with miR-34 induction, stronger effect = lower value
[24] = measured here: total cells without miR-34 induction
[25] = MELAS cybrid survival, CellTiter-Glo 48 h, stronger effect = higher value
[26] = Rieske KO mouse fibroblast survival, CellTiter-Glo 72 h

Cc1ccc(-c2ncc(Cl)cc2-c2ccc(S(C)(=O)=O)cc2)cn1
8.4%: nuclear beta-catenin stimulation ([2]; stimulation, at 2 µM)
120%: viability [1]
0.187 and -0.33: z-score [13, 26]
10600: cell count [12, 24]
inactive: parasite load remaining [1] 30% | nuclear beta-catenin stimulation ([2]; at 10 µM) 10.8% | insulin secretion stimulation [3] 2.3% | viability decrease [4] 27.3% | tube area decrease [5] -22.7% | GLP1 secretion stimulation [6] 0.5% | viability decrease (inhibition) [8] 5.7% | viability decrease (inhibition) [9] 12.4% | outcome [10] | outcome [11] | fold change [12, 21] 0.833 | z-score [13, 25] -0.283 and 0.00989 | z-score [14] 1.08
0.95: fold change [12, 22]
8800: cell count [12, 23]
active: inhibition of viability [7] -14.5%

C#Cc1cccc(Nc2ncnc3cc(OCCOC)c(OCCOC)cc23)c1
2.01 (active) and 0.197: z-score [13, 25]
active: viability decrease [4] 72.1% | inhibition of viability [7] 59.4% | viability decrease (inhibition) [9] 83.4% | AC50 [15] 7.43 µM | AC50 [16] 7.43 µM | AC50 [17] 7.42 µM | viability ([18]; at 0.000305 µM, OCI-P5x cells, without rucaparib) 93.6% | viability ([18]; at 0.00122 µM, OCI-P5x cells, without rucaparib) 96.4% | viability ([18]; at 0.0195 µM, OCI-P5x cells, without rucaparib) 97.9% | viability ([18]; at 0.0781 µM, OCI-P5x cells, without rucaparib) 99% | viability ([18]; at 0.313 µM, OCI-P5x cells, without rucaparib) 91.2% | viability ([18]; at 1.25 µM, OCI-C5x cells, with rucaparib 10 µM, 100% = cells with rucaparib alone) 76% | viability ([18]; at 1.25 µM, OCI-C5x cells, without rucaparib) 91.8% | viability ([18]; at 1.25 µM, OCI-P5x cells, without rucaparib) 83% | viability ([18]; at 5 µM, OCI-C5x cells, with rucaparib 10 µM, 100% = cells with rucaparib alone) 39.7% | viability ([18]; at 5 µM, OCI-C5x cells, without rucaparib) 62.2% | viability ([18]; at 5 µM, OCI-P5x cells, with rucaparib 20 µM, 100% = cells with rucaparib alone) 76.9% | viability ([18]; at 5 µM, OCI-P5x cells, without rucaparib) 66.3%
-0.8%: nuclear beta-catenin stimulation ([2]; stimulation, at 2 µM)
4550: cell count [12, 23]
inactive: parasite load remaining [1] 380% | nuclear beta-catenin stimulation ([2]; at 10 µM) 1.3% | insulin secretion stimulation [3] 1.8% | tube area decrease [5] -49.7% | GLP1 secretion stimulation [6] 1.7% | viability decrease (inhibition) [8] 34.2% | fold change [12, 21] 0.807 | viability ([18]; at 0.000305 µM, OCI-C5x cells, with rucaparib 10 µM, 100% = cells with rucaparib alone) 108% | viability ([18]; at 0.000305 µM, OCI-C5x cells, without rucaparib) 109% | viability ([18]; at 0.000305 µM, OCI-P5x cells, with rucaparib 20 µM, 100% = cells with rucaparib alone) 121% | viability ([18]; at 0.00122 µM, OCI-C5x cells, with rucaparib 10 µM, 100% = cells with rucaparib alone) 105% | viability ([18]; at 0.00122 µM, OCI-C5x cells, without rucaparib) 109% | viability ([18]; at 0.00122 µM, OCI-P5x cells, with rucaparib 20 µM, 100% = cells with rucaparib alone) 142% | viability ([18]; at 0.00488 µM, OCI-C5x cells, with rucaparib 10 µM, 100% = cells with rucaparib alone) 109% | viability ([18]; at 0.00488 µM, OCI-C5x cells, without rucaparib) 104% | viability ([18]; at 0.00488 µM, OCI-P5x cells, with rucaparib 20 µM, 100% = cells with rucaparib alone) 111% | viability ([18]; at 0.00488 µM, OCI-P5x cells, without rucaparib) 101% | viability ([18]; at 0.0195 µM, OCI-C5x cells, with rucaparib 10 µM, 100% = cells with rucaparib alone) 105% | viability ([18]; at 0.0195 µM, OCI-C5x cells, without rucaparib) 101% | viability ([18]; at 0.0195 µM, OCI-P5x cells, with rucaparib 20 µM, 100% = cells with rucaparib alone) 122% | viability ([18]; at 0.0781 µM, OCI-C5x cells, with rucaparib 10 µM, 100% = cells with rucaparib alone) 102% | viability ([18]; at 0.0781 µM, OCI-C5x cells, without rucaparib) 106% | viability ([18]; at 0.0781 µM, OCI-P5x cells, with rucaparib 20 µM, 100% = cells with rucaparib alone) 135% | viability ([18]; at 0.313 µM, OCI-C5x cells, with rucaparib 10 µM, 100% = cells with rucaparib alone) 101% | viability ([18]; at 0.313 µM, OCI-C5x cells, without rucaparib) 104% | viability ([18]; at 0.313 µM, OCI-P5x cells, with rucaparib 20 µM, 100% = cells with rucaparib alone) 109% | viability ([18]; at 1.25 µM, OCI-P5x cells, with rucaparib 20 µM, 100% = cells with rucaparib alone) 101% | z-score [14] 1.06
5640: cell count [12, 24]
1.12: fold change [12, 22]
168%: viability [1]
-0.563 and 2.07: z-score [13, 26]

CC(C)(C)C(=O)OCOP(=O)(COCCn1cnc2c(N)ncnc21)OCOC(=O)C(C)(C)C
0.703 and 1.46: fold change [12, 22]
72.7%: nuclear beta-catenin stimulation ([2]; stimulation, at 2 µM)
inactive: insulin secretion stimulation [3] 3.5% | GLP1 secretion stimulation [6] 2.8% | outcome [11] | fold change [12, 21] 0.906 and 0.857 | z-score [13, 25] -0.539 and -0.165 | z-score [14] -0.625
active: nuclear beta-catenin stimulation ([2]; at 10 µM) 79.6% | viability decrease [4] 95.4% | tube area decrease [5] 100% | inhibition of viability [7] 73.3% | viability decrease (inhibition) [8] 95.4% | viability decrease (inhibition) [9] 78.5% | AC50 [16] 7.43 µM | AC50 [17] 20.9 µM | AC50 [19] 16.6 µM
5980 and 5100: cell count [12, 23]
6600 and 5960: cell count [12, 24]
0.795 and 0.351: z-score [13, 26]

CCOC(=O)Nc1ccc(NCc2ccc(F)cc2)nc1N
10200 and 8110: cell count [12, 23]
2.4%: nuclear beta-catenin stimulation ([2]; stimulation, at 2 µM)
0.797 and 0.68: fold change [12, 22]
inactive: nuclear beta-catenin stimulation ([2]; at 10 µM) 0.2% | insulin secretion stimulation [3] 1.9% | viability decrease [4] 5.6% | tube area decrease [5] -7.5% | GLP1 secretion stimulation [6] -1.1% | inhibition of viability [7] 18.8% | viability decrease (inhibition) [8] 1.7% | viability decrease (inhibition) [9] 8.6% | outcome [16] | outcome [19] | outcome [10] | fold change [12, 21] 1.05 and 0.965 | outcome [20] | z-score [13, 25] -0.196 | z-score [14] 1.55
-0.17: z-score [13, 26]
9760 and 8410: cell count [12, 24]

Clc1cccc(C(c2ccc3nc[nH]c3c2)n2ccnc2)c1 (stereo not drawn)
-0.6%: nuclear beta-catenin stimulation ([2]; stimulation, at 2 µM)
inactive: nuclear beta-catenin stimulation ([2]; at 10 µM) 0.3% | insulin secretion stimulation [3] 1.6% | viability decrease [4] 11.8% | tube area decrease [5] 19.4% | GLP1 secretion stimulation [6] 0.1% | inhibition of viability [7] 43.2% | viability decrease (inhibition) [8] 44.6% | viability decrease (inhibition) [9] 33.5% | outcome [17] | outcome [10] | outcome [11]

CCCCC(CC)COC(=O)C(C#N)=C(c1ccccc1)c1ccccc1 (stereo not drawn)
active: viability decrease [4] 51.7% | tube area decrease [5] 19.7% | viability decrease (inhibition) [9] 56.9%
inactive: nuclear beta-catenin stimulation ([2]; at 10 µM) -0.2% | insulin secretion stimulation [3] -1.3% | GLP1 secretion stimulation [6] -1.3% | inhibition of viability [7] 43.8% | viability decrease (inhibition) [8] 28.2% | outcome [15] | outcome [16] | outcome [19] | outcome [11]
0.7%: nuclear beta-catenin stimulation ([2]; stimulation, at 2 µM)

CCCCCCCCCCCCCCCCNc1ccc(C(=O)O)cc1
0.501: fold change [12, 22]
4330: cell count [12, 23]
inactive: nuclear beta-catenin stimulation ([2]; at 10 µM) 11.3% | insulin secretion stimulation [3] 4.2% | GLP1 secretion stimulation [6] -2.9% | inhibition of viability [7] 45% | fold change [12, 21] 0.865
active: viability decrease [4] 68.9% | tube area decrease [5] 109% | viability decrease (inhibition) [8] 72.6% | viability decrease (inhibition) [9] 61.9%
1.2%: nuclear beta-catenin stimulation ([2]; stimulation, at 2 µM)
5010: cell count [12, 24]

CC=CC1=C(C(=O)O)N2C(=O)[C@@H](NC(=O)[C@H](N)c3ccc(O)cc3)[C@H]2SC1
inactive: nuclear beta-catenin stimulation ([2]; at 10 µM) 1% | insulin secretion stimulation [3] -0.3% | viability decrease [4] 4.9% | tube area decrease [5] -8.9% | GLP1 secretion stimulation [6] -4% | inhibition of viability [7] 41.6% | viability decrease (inhibition) [8] 45.4% | viability decrease (inhibition) [9] 33.9% | outcome [15] | outcome [16] | outcome [19]
2.9%: nuclear beta-catenin stimulation ([2]; stimulation, at 2 µM)
